Values without a mark were called inactive. Inconclusive results are not listed. Where a call stands in place of a potency, no number is given. Activity calls are given as the source filed them. Unless noted, the call rests on the fitted dose curve.
Columns and labels:
[1] = molecular target: Thyrotropin receptor (Homo sapiens) (UniProt P16473); experiment: qHTS assay to identify small molecule agonists of the thyroid stimulating hormone receptor (TSHR) signaling pathway (AID 1224843); further: nearly all actives have a fitted effect of over 45% in size
Sequence of Thyrotropin receptor (Homo sapiens) (P16473 whole entry, looked up): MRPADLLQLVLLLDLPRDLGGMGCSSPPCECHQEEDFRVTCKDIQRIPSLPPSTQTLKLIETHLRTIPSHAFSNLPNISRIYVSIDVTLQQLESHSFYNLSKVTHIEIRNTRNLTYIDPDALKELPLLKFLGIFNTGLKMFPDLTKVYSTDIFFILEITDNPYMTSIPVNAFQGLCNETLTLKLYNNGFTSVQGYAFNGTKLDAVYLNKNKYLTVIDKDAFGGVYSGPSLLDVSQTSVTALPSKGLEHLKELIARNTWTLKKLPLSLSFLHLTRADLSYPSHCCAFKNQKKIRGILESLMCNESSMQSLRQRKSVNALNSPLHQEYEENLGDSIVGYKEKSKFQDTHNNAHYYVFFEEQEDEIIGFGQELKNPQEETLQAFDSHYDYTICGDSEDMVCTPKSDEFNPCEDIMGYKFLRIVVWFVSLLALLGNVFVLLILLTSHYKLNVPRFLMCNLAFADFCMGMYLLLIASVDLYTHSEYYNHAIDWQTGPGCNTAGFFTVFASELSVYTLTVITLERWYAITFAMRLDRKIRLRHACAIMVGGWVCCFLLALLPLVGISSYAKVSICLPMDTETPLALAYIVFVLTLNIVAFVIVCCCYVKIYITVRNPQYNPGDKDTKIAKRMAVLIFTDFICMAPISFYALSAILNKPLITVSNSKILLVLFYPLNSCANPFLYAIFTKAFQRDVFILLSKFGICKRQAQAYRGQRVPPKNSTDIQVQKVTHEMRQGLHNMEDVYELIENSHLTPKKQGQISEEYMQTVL
Outline: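 Using 15 concentrations per compound in triplicate, cAMP production was monitored in TSHR-HEK293 cells after 30 min compound incubation at RT; HTRF reagents followed, with fluorescence intensity recorded after 1 h.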

[2] = qHTS assay to identify small molecule agonists of the hypoxia (HIF-1) signaling pathway - cell viability counter screen (AID 1224844); further: nearly all actives have a fitted effect of over 50% in size; further: potency means the concentration at half of the fitted maximal effect
Outline: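 In this counter screen, HRE-bla ME-180 cell viability after 17 hrs of compound exposure at 37C was read by CellTiter-Glo luminescence, multiplexed with the beta-lactamase reporter measurement.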

[3] = qHTS assay to identify small molecule agonists of H2AX (AID 1224845; active means well fitted activation curve with a large enough effect in the signal ratio in the repeat runs, not every such curve was filed as active; the % refers to the signal ratio)
Outline: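 Wild-type CHO-K1 cells plated overnight, then exposed 3 hr at 37C to compounds at 15 concentrations (0.76% DMSO). Lysed, then HTRF anti-pH2AX(S139)-cryptate/anti-H2AX-d2 detection after 24 hr at room temperature; emissions 665 and 620 nm.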

[4] = qHTS assay to identify small molecule agonists of the hypoxia (HIF-1) signaling pathway (AID 1224846; active means well fitted activation curve with a large enough effect in the signal ratio in the repeat runs, not every such curve was filed as active; the % refers to the signal ratio)
Outline: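 ME-180 HRE-bla reporter cells; compounds in DMSO, 17 h at 37C; read-out beta-lactamase via CCF4-AM FRET.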

[5] = qHTS assay to identify small molecule agonists of H2AX - cell viability counter screen (AID 1224847); further: top concentration of the series differs between compounds; nearly all actives have a fitted effect of over 30% in size
Outline: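 Counter-screen for viability: CellTiter-Glo ATP luminescence read after 3 h compound treatment (15-point titration, 0.76% DMSO final) of CHO-K1 cells at 37C, with 30 min room-temperature reagent incubation.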

[6] = qHTS assay to identify small molecule agonists of the estrogen related receptor (ERR) signaling pathway from Tox21 library (AID 1224849); conditions: ERR reporter cell line, ONE-Glo luciferase, 18 h; at 92.4 µM (top of the series) unless noted; further: nearly all actives have a fitted effect of over 15% in size
Outline: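 Luciferase activity in ERR pathway reporter cells served as the agonist readout; exposure lasted 18 h at 37 C, with ONE-Glo detection after 30 min at room temperature.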

[7] = qHTS RealTime-Glo MT Cell Viability Assay in HepG2 cells - 24 hour (AID 1224867; active means well fitted curve in the direction sought with a large enough effect in the repeat runs; an effect the other way counts as inactive or inconclusive; further: nearly all actives have a fitted effect of over 50% in size)
Outline: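 Tox21 10K library screened in qHTS format on HepG2 cells carrying RealTime-Glo reagents. Compounds were added after a 5 h preincubation, and the luminescent signal from continuous culture was measured repeatedly during 40 h treatment.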

[8] = A CellTox Green Cytotoxicity Assay to monitor cytotoxicity in HEK293 cells - 0 hour (AID 1224869; active means well fitted curve in the direction sought with a large enough effect in the repeat runs; an effect the other way counts as inactive or inconclusive; further: nearly all actives have a fitted effect of over 50% in size)
Outline: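 Real-time, in one plate: 600 HEK293 cells/well with dead-cell DNA dye, pinned compound after 5 h, 37 C incubation over 40 h; viable cells give no appreciable fluorescence.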

[9] = qHTS RealTime-Glo MT Cell Viability Assay in HEK293 cells - 32 hour (AID 1224868; active means well fitted curve in the direction sought with a large enough effect in the repeat runs; an effect the other way counts as inactive or inconclusive; further: nearly all actives have a fitted effect of over 50% in size; further: potency means the concentration at half of the fitted maximal effect)
Outline: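 Luminescence generated by NanoLuc from substrate produced by living HEK293 cells served as the viability signal. Each value reflects the reading at its stated time point during continuous 40 h compound exposure at 37 C.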

[10] = qHTS assay to identify small molecule antagonists of the estrogen related receptor (ERR) signaling pathway from Tox21 library (AID 1224848; active means well fitted curve in the direction sought with a large enough effect in the repeat runs; an effect the other way counts as inactive or inconclusive; further: nearly all actives have a fitted effect of over 50% in size; further: potency means the concentration at half of the fitted maximal effect)
Outline: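 Tox21 10K compounds in DMSO tested for ERR pathway antagonism in NTP's ERR cell line; 18 h, 37 C exposure; ONE-Glo luminescence.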

Compound	Potency [1]	Potency [2]	Potency [3]	outcome [4]	Potency [5]	activity change, positive = activation [6]	Potency [7]	Potency [8]	Potency [9]	Potency [10]
CC(C)(O)c1ccc(CNC(=O)c2cccnc2Oc2ccc3nonc3c2)cc1	inactive	inactive	inactive	inactive	inactive	-39.3%	inactive	inactive		
CCCCC(CC)CN (stereo not drawn)	inactive	inactive	inactive	inactive	inactive	2.45%	inactive	inactive	inactive	
CCCCCC[C@@H](O)C/C=C\CCCCCCCC(=O)O	inactive	inactive	inactive	inactive	inactive	-0.13%	inactive	inactive	inactive	inactive
OC1(c2ccccc2)CCNCC1	inactive	inactive	inactive	inactive	inactive	5.89% [at 42.5 µM]	inactive	inactive	inactive	inactive
Cc1c(C)c2c(c(C)c1OC(=O)CCC(=O)OCCO)CC[C@@](C)(CCC[C@H](C)CCC[C@H](C)CCCC(C)C)O2	inactive	inactive	inactive	inactive	inactive	-48.8% [at 42.5 µM]	inactive	inactive	inactive	
c1ccc(C[n+]2cccc3ccccc32)cc1	inactive	inactive	inactive	inactive	inactive	-48.3%	inactive	inactive	inactive	48.6 µM (active)
CCC(OCCCOC)OC(C)=O (stereo not drawn)	inactive	inactive	inactive	inactive	inactive		inactive	inactive	inactive	
CN1CCCC(n2nc(Cc3ccc(Cl)cc3)c3ccccc3c2=O)CC1 (stereo not drawn)	inactive	21.3 µM (active)	inactive	inactive	inactive	-15.1% [at 42.5 µM]		inactive	9.52 µM (active)	
C[C@H]1C[C@H](O)c2ccsc2S1(=O)=O	inactive	inactive	inactive	inactive	inactive	5.62% [at 42.5 µM]	inactive	inactive	inactive	inactive
CC(=O)OCC(=O)NCCCOc1cccc(CN2CCCCC2)c1	inactive	inactive	inactive	inactive	inactive	4.2% [at 42.5 µM]	inactive	inactive	inactive	inactive
CCOC(=O)c1ccc(OCCN2C[C@H](O)[C@@H](O)[C@H](O)[C@H]2CO)cc1	inactive	inactive	inactive	inactive	inactive		inactive	inactive	inactive	
O=C1Cc2cc(Cl)ccc2N1	inactive	inactive	inactive	inactive	inactive	0.547% [at 42.5 µM]	inactive	inactive	inactive	
C=CC(C)(CCC=C(C)C)OC(=O)CC(C)C (stereo not drawn)	inactive	inactive	inactive	inactive	inactive		inactive	inactive	inactive	
CCCCCCCCCCC(=O)O	inactive	inactive	inactive	inactive	inactive		inactive	inactive	inactive	
Cc1ccc(CO)cc1	inactive	inactive	inactive	inactive	inactive		inactive	inactive	inactive	
CCC1(CO)COCOC1	inactive	inactive	inactive	inactive	inactive	7.78%	inactive	inactive	inactive	
N#CCc1ccc(Cl)cc1Cl	inactive	inactive	inactive	inactive	inactive	0.109%	inactive	inactive	inactive	inactive
Nc1ncnc2c1ncn2[C@H]1CC[C@@H](CO)O1	inactive	inactive	inactive	inactive			inactive	inactive	inactive	
O[C@@H]1CO[C@H]2[C@@H]1OC[C@@H]2O	inactive	inactive	inactive	inactive	inactive		inactive	inactive	inactive	
COc1cc(N)c(Cl)cc1C(=O)NC1CCN(CCCOc2ccc(F)cc2)CC1OC (stereo not drawn)	inactive	inactive	inactive			-39.2% [at 42.5 µM]	inactive	inactive	3.01 µM (active)	11.9 µM (active)
CO/N=C(/C(=O)N[C@@H]1C(=O)N2C(C(=O)O)=C(COC(N)=O)CS[C@H]12)c1ccco1	inactive	inactive	inactive	inactive	inactive		inactive	inactive	inactive	
NNC(=O)CP(=O)(c1ccccc1)c1ccccc1	inactive	inactive	inactive	inactive	inactive		inactive	inactive	inactive	
CCCCN1CCCC1C(=O)Nc1c(C)cc(C)cc1C (stereo not drawn)	inactive	inactive	inactive	inactive	inactive		inactive	inactive		

— PubChem BioAssay (Tox21)
